From PubChem BioAssay AID1159580 (chemical genetic matrix, 2015)
Screen size: about 5,500 compounds; about 2,000 (36%) were called active. Roughly 18% stayed inconclusive and do not appear here. No stated cut-off is given here; in the data, active means normalized growth mostly below about 0.91 (no sharp cut-off); inconclusive means no clear call, values can overlap the other calls; inactive means mostly above about 0.92. This is one part of the list.

Assay: chemical genetic growth profiling, strain panel (AID 1159580);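 further: tested at 20 µM; growth read once vehicle control cultures reached saturation at 30 °C; 1 = growth at the plate median or of vehicle wells; lower values mean less growth of the strain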
Settings: growth OD

Measured: normalized growth

COc1cc(/C=C/C(=O)O)cc(OC)c1OC
inactive: S. cerevisiae deletion strains, locus YJR043C, strain POL32, hits give low values 0.999 | S. cerevisiae deletion strains, locus YJR066W, strain TOR1, hits give low values 1.02 | S. cerevisiae deletion strains, locus YKL009W, strain mrt4, hits give low values 1.03 | S. cerevisiae deletion strains, locus YKL068W, hits give low values 1.02 | S. cerevisiae deletion strains, locus YKL085W, strain MDH1 (second series), hits give low values 1.01 | S. cerevisiae deletion strains, locus YKL085W, strain MDH1, hits give low values 1.01 | S. cerevisiae deletion strains, locus YKL160W, strain elf1, hits give low values 0.985 | S. cerevisiae deletion strains, locus YKR001C, strain vps1, hits give low values 1 | S. cerevisiae deletion strains, locus YKR026C, strain gcn3, hits give low values 0.985 | S. cerevisiae deletion strains, locus YKR091W, strain srl3, hits give low values 0.98 | S. cerevisiae deletion strains, locus YLL001W, strain dnm1, hits give low values 0.969 | S. cerevisiae deletion strains, locus YLL026W, hits give low values 0.995 | S. cerevisiae deletion strains, locus YLL041C, strain sdh2, hits give low values 0.999 | S. cerevisiae deletion strains, locus YLR027C, strain aat2, hits give low values 0.998 | S. cerevisiae deletion strains, locus YLR039C, strain RIC1, hits give low values 1.04 | S. cerevisiae deletion strains, locus YLR058C, strain SHM2, hits give low values 1.02 | S. cerevisiae deletion strains, locus YLR102C, strain apc9, hits give low values 1.02 | S. cerevisiae deletion strains, locus YLR113W, strain HOG1, hits give low values 1.03 | S. cerevisiae deletion strains, locus YLR221C, strain rsa3, hits give low values 1 | S. cerevisiae deletion strains, locus YLR258W, strain gsy2, hits give low values 0.993 | S. cerevisiae deletion strains, locus YLR262C, strain YPT6 (second series), hits give low values 0.994 | S. cerevisiae deletion strains, locus YLR262C, strain YPT6, hits give low values 1.01 | S. cerevisiae deletion strains, locus YLR268W, strain sec22, hits give low values 1.02 | S. cerevisiae deletion strains, locus YLR320W, strain mms22, hits give low values 0.995 | S. cerevisiae deletion strains, locus YLR330W, strain CHS5, hits give low values 1.01 | S. cerevisiae deletion strains, locus YLR342W, strain FKS1 (second series), hits give low values 0.999 | S. cerevisiae deletion strains, locus YLR342W, strain FKS1, hits give low values 0.986 | S. cerevisiae deletion strains, locus YLR357W, strain rsc2, hits give low values 0.993 | S. cerevisiae deletion strains, locus YLR370C, strain arc18, hits give low values 0.992 | S. cerevisiae deletion strains, locus YLR371W, strain rom2, hits give low values 1.06 | S. cerevisiae deletion strains, locus YLR384C, strain iki3, hits give low values 0.986 | S. cerevisiae deletion strains, locus YLR418C, strain cdc73, hits give low values 0.975 | S. cerevisiae deletion strains, locus YML016C, strain PPZ1, hits give low values 1.01 | S. cerevisiae deletion strains, locus YML032C, strain rad52, hits give low values 1.03 | S. cerevisiae deletion strains, locus YML120C, strain ndi1, hits give low values 1 | S. cerevisiae deletion strains, locus YML124C, strain tub3, hits give low values 1.02 | S. cerevisiae deletion strains, locus YMR058W, strain fet3, hits give low values 0.997 | S. cerevisiae deletion strains, locus YMR078C, strain ctf18, hits give low values 1.05 | S. cerevisiae deletion strains, locus YMR125W, strain sto1, hits give low values 0.965 | S. cerevisiae deletion strains, locus YMR129W, hits give low values 0.996 | S. cerevisiae deletion strains, locus YMR205C, strain PFK2, hits give low values 0.984 | S. cerevisiae deletion strains, locus YMR223W, strain ubp8, hits give low values 1.04 | S. cerevisiae deletion strains, locus YMR231W, strain pep5, hits give low values 0.981 | S. cerevisiae deletion strains, locus YMR263W, strain SAP30, hits give low values 1.01 | S. cerevisiae deletion strains, locus YMR307W, strain GAS1, hits give low values 1.04 | S. cerevisiae deletion strains, locus YNL067W, strain RPL9B, hits give low values 1.01 | S. cerevisiae deletion strains, locus YNL071W, strain lat1, hits give low values 0.991 | S. cerevisiae deletion strains, locus YNL183C, strain NPR1, hits give low values 1.03 | S. cerevisiae deletion strains, locus YNL209W, strain ssb2, hits give low values 0.996 | S. cerevisiae deletion strains, locus YNL233W, strain BNI4, hits give low values 0.999 | S. cerevisiae deletion strains, locus YNL248C, strain rpa49, hits give low values 1 | S. cerevisiae deletion strains, locus YNL250W, strain rad50, hits give low values 1.02 | S. cerevisiae deletion strains, locus YNL271C, strain bni1, hits give low values 1.02 | S. cerevisiae deletion strains, locus YNL298W, strain CLA4, hits give low values 1.03 | S. cerevisiae deletion strains, locus YNL307C, strain MCK1, hits give low values 1.02 | S. cerevisiae deletion strains, locus YNL322C, strain KRE1 (second series), hits give low values 0.99 | S. cerevisiae deletion strains, locus YNL322C, strain KRE1, hits give low values 1.01 | S. cerevisiae deletion strains, locus YNR049C, strain mso1, hits give low values 0.988 | S. cerevisiae deletion strains, locus YNR052C, strain pop2, hits give low values 1.01 | S. cerevisiae deletion strains, locus YOL006C, strain TOP1, hits give low values 1.04 | S. cerevisiae deletion strains, locus YOL012C, strain htz1 1.26 | S. cerevisiae deletion strains, locus YOL147C, strain pex11, hits give low values 1.02 | S. cerevisiae deletion strains, locus YOR001W, strain rrp6, hits give low values 1.03 | S. cerevisiae deletion strains, locus YOR061W, strain CKA2, hits give low values 1.02 | S. cerevisiae deletion strains, locus YOR069W, strain VPS5, hits give low values 1.01 | S. cerevisiae deletion strains, locus YOR070C, strain gyp1, hits give low values 0.991 | S. cerevisiae deletion strains, locus YOR080W, strain dia2, hits give low values 0.983 | S. cerevisiae deletion strains, locus YOR083W, strain WHI5, hits give low values 0.972 | S. cerevisiae deletion strains, locus YOR106W, strain vam3, hits give low values 0.961 | S. cerevisiae deletion strains, locus YOR136W, strain idh2, hits give low values 1.01 | S. cerevisiae deletion strains, locus YOR144C, strain elg1, hits give low values 1.01 | S. cerevisiae deletion strains, locus YOR184W, strain ser1, hits give low values 1.04 | S. cerevisiae deletion strains, locus YOR231W, strain MKK1, hits give low values 1.06 | S. cerevisiae deletion strains, locus YOR265W, strain rbl2, hits give low values 0.983 | S. cerevisiae deletion strains, locus YOR270C, strain vph1, hits give low values 0.998 | S. cerevisiae deletion strains, locus YOR290C, strain snf2, hits give low values 0.954 | S. cerevisiae deletion strains, locus YOR316C, strain cot1, hits give low values 1.02 | S. cerevisiae deletion strains, locus YPL051W, strain arl3, hits give low values 1 | S. cerevisiae deletion strains, locus YPL078C, strain atp4, hits give low values 0.987 | S. cerevisiae deletion strains, locus YPL106C, strain sse1, hits give low values 0.972 | S. cerevisiae deletion strains, locus YPL240C, strain hsp82, hits give low values 0.989 | S. cerevisiae deletion strains, locus YPL256C, strain CLN2, hits give low values 0.999 | S. cerevisiae deletion strains, locus YPR119W, strain clb2, hits give low values 1.03 | S. cerevisiae deletion strains, locus YPR141C, strain kar3, hits give low values 1.03 | S. cerevisiae deletion strains, locus YPR163C, strain tif3, hits give low values 1.03 | S. cerevisiae deletion strains, locus YPR167C, strain met16, hits give low values 1.02 | S. cerevisiae deletion strains, strain wtn01, hits give low values 1.01 | S. cerevisiae strains, strain wild type, hits give low values 1.01
